Results reported in PubChem BioAssay (NCI).
About 79,000 compounds went through this panel and 15% of them were active in at least one assay; those are over-represented in the sample as a whole. A number with no mark means an inactive call. Active and inactive are the calls of the source. No stated cut-off is given here; in the data, active means growth inhibition above about 70%; inactive means the rest.

Tests used:
[1] = NCI Yeast Anticancer Drug Screen. Data for the rad50 strain (AID 155);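 further: 0% = growth of vehicle-only cultures of the same strain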; conditions: S. cerevisiae rad50 strain growth inhibition, stronger effect = higher value
Method in brief: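 Vehicle-treated cultures provide the reference for the growth inhibition reported for compound-exposed, repair-deficient yeast.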

[2] = NCI Yeast Anticancer Drug Screen. Data for the mec2-1 strain (AID 157); conditions: S. cerevisiae mec2-1 strain, stronger effect = higher value
Method in brief: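 Mutant yeast (mec2-1) grown with compound; growth inhibition relative to vehicle control reported.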

[3] = NCI Yeast Anticancer Drug Screen. Data for the sgs1 mgt1 strain (AID 161);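 further: 0% = growth of cultures given vehicle only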; conditions: S. cerevisiae sgs1 mgt1 strain, stronger effect = higher value
Method in brief: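 Growth of a repair-deficient yeast mutant was monitored after compound treatment and expressed as inhibition relative to vehicle-treated cultures.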

[4] = NCI Yeast Anticancer Drug Screen. Data for the cln2 rad14 strain (AID 165);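 further: 0% = growth equal to vehicle treated cultures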; conditions: S. cerevisiae cln2 rad14 strain, stronger effect = higher value
Method in brief: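 Readout is yeast growth inhibition versus vehicle-treated controls, using a strain with cln2 and rad14 alterations exposed to compound.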

[5] = NCI Yeast Anticancer Drug Screen. Data for the bub3 strain (AID 167); conditions: S. cerevisiae bub3 mutant strain, stronger effect = higher value
Method in brief: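 Mutant yeast screening strain plus compound; vehicle-treated cultures serve as the 0% inhibition reference.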

[6] = NCI Yeast Anticancer Drug Screen. Data for the mlh1 rad18 strain (AID 175); conditions: S. cerevisiae mlh1 rad18 strain growth inhibition, stronger effect = higher value
Method in brief: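 Genetically defined yeast (DNA repair-deficient) exposed to compounds; growth inhibition determined relative to vehicle.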

[7] = at 5.0 µM (retest, dose inferred, filed as 0.5)
[8] = at 50.0 µM (retest, dose inferred, filed as 5.0)

SMILES | growth inhibition [1, 7] | growth inhibition [1, 8] | growth inhibition ([1]; at 50.0 µM) | growth inhibition [2, 7] | growth inhibition [2, 8] | growth inhibition ([2]; at 50.0 µM) | growth inhibition [3, 7] | growth inhibition [3, 8] | growth inhibition ([3]; at 50.0 µM) | growth inhibition [4, 7] | growth inhibition [4, 8] | growth inhibition ([4]; at 50.0 µM) | growth inhibition [5, 7] | growth inhibition [5, 8] | growth inhibition ([5]; at 50.0 µM) | growth inhibition [6, 7] | growth inhibition [6, 8] | growth inhibition ([6]; at 50.0 µM)
Cc1ccc[n+](CC(=O)C2CCC3C4CC=C5CC(O)CCC5(C)C4CCC23C)c1 (centres undefined) | 2% | 28% | 95.4% (active) | 1% | 24% | 98.2% (active) | 5% | 64% | 98.8% (active) | 6% | 25% | 90.1% (active) | 3% | 27% | 96.8% (active) | -4% | 24% | 98% (active)
CCN(CC)C(=S)n1c(=S)nc(N(CC)CC)sc1=S | 57% | 97% (active) | 89.3% (active) | 42% | 98% (active) | 92.2% (active) | 63% | 99% (active) | 92.5% (active) | 39% | 86% (active) | 88.9% (active) | 54% | 83% (active) | 91.2% (active) | 75% (active) | 98% (active) | 89.8% (active)
CC(=O)Oc1cc(Cl)ccc1Cc1ccc(Cl)cc1OC(C)=O | 0% | 87% (active) | 94.5% (active) | 1% | 78% (active) | 91.4% (active) | 0% | 76% (active) | 85.1% (active) | 2% | 89% (active) | 90.7% (active) | 2% | 83% (active) | 94.8% (active) | 1% | 90% (active) | 94.7% (active)
CCOC(=O)N1CCN(C=S)CC1 | -8% | 6% | 31.1% | 0% | -7% | -23.3% | -5% | -17% | 57.7% | 17% | 31% | 15.8% | 8% | 31% | 24% | -5% | -1% | 38.2%
CCOC(=O)C(=N\Nc1c(C)cccc1C)/C(C)=N\NC(N)=S | -17% | 15% | 64.7% | -7% | 25% | 32.6% | 7% | 45% | 58.2% | -13% | -9% | 54.8% | -3% | 4% | 51.5% | 11% | 42% | 69.2%
c1ccc(CC(Cc2ccccc2)c2cccnc2)cc1 | 18% | 84% (active) | 98.7% (active) | 21% | 62% | 98.3% (active) | 35% | 89% (active) | 98.7% (active) | 34% | 66% | 97.9% (active) | 43% | 88% (active) | 99% (active) | 25% | 84% (active) | 98.3% (active)
CCNC(=S)NC1CCCCCCCCCCC1 | 99% (active) | 100% (active) | 87.8% (active) | 99% (active) | 99% (active) | 75.3% (active) | 26% | 88% (active) | 87.2% (active) | 51% | 59% | 20.8% | 40% | 81% (active) | 82.9% (active) | 100% (active) | 100% (active) | 69.2%
O=[N+]([O-])c1ccc(N2CCCC(n3cccc3)C2)c([N+](=O)[O-])c1 (centres undefined) | 7% | 38% | 47.6% | -2% | 5% | 46.2% | 4% | 27% | 61.3% | 12% | 49% | 50.2% | -9% | 50% | 67.6% | 1% | 55% | 48.5%
CCC[CH2][Ge]([CH2]CCC)([CH2]CCC)[O]C(=O)CC(=O)c1ccccc1 | 10% | 62% | 53.3% | -3% | 65% | 45.1% | 6% | 41% | 32.2% | 1% | 20% | 43.5% | -17% | 27% | 79.5% (active) | -1% | 46% | 67.4%
CCCCN(CCCC)C(=O)c1ccc(OC(=O)OCC)c(OC)c1 | 4% | 6% | 56.9% | 0% | 10% | 37% | 2% | 31% | 49.8% | 4% | 17% | 8.8% | 2% | 24% | 85.1% (active) | -2% | 29% | 17%
COC(=O)CC1c2cc(OC)c3cccc(OC)c3c2CCC1(C)C(=O)OC (centres undefined) | 94% (active) | 89% (active) | 45.8% | 94% (active) | 90% (active) | 18.4% | 95% (active) | 95% (active) | 93.2% (active) | 91% (active) | 90% (active) | 73% (active) | 95% (active) | 90% (active) | 77.2% (active) | 94% (active) | 91% (active) | 13.7%
Cc1nc(Nc2ccccc2)sc1C(=O)NNc1ccc([N+](=O)[O-])cc1[N+](=O)[O-] | 19% | 19% | 12.6% | 7% | 7% | 40.2% | -6% | -6% | 60.8% | 14% | 14% | 28.4% | 15% | 15% | 43% | 20% | 20% | 66.2%
CN(C)CCOC1(CC2CCCCC2)CCC(C(C)(C)C)CC1 (centres undefined) | -9% | 100% (active) | 99% (active) | -17% | 99% (active) | 99% (active) | -6% | 99% (active) | 99.4% (active) | 11% | 100% (active) | 99.5% (active) | -1% | 100% (active) | 98.9% (active) | 14% | 100% (active) | 99.3% (active)
C#CCCCCCOC(=O)c1cc([N+](=O)[O-])cc([N+](=O)[O-])c1 | 97% (active) | 99% (active) | 98.5% (active) | 99% (active) | 99% (active) | 99% (active) | 99% (active) | 99% (active) | 99% (active) | 95% (active) | 98% (active) | 98.1% (active) | 98% (active) | 99% (active) | 99.2% (active) | 99% (active) | 99% (active) | 98% (active)
OCCN(CCO)c1cc(/C=C/c2ccnc3ccccc23)nc2ccccc12 | 7% | 32% | 60.5% | 1% | 23% | 28.6% | 12% | 47% | 28.6% | -1% | 43% | 61.5% | 1% | -13% | -12.6% | 9% | 35% | 53.4%
COc1cc2c(cc1O)-c1c(cnn1-c1ccc([N+](=O)[O-])cc1)CCC2 | 7% | 56% | 79% (active) | 4% | 27% | 91.9% (active) | 4% | 38% | 85.6% (active) | 3% | 52% | 73% (active) | 0% | 3% | 93.2% (active) | 17% | 71% (active) | 94.8% (active)
NCCc1ccc2oc3cc(=O)c4ccccc4c-3nc2c1 | 3% | 22% | 45.4% | -1% | 30% | 24.7% | 7% | 46% | 43.8% | 1% | 8% | 28.7% | 0% | 30% | 56.2% | 3% | 41% | 80.8% (active)
[O-][N+]1=C2CCC/C(=N/O)C2(O)C2CCCCC21N1CCOCC1 (centres undefined) | 26% | 20% | -8.05% | 29% | 19% | -39.8% | 24% | 21% | -2.1% | 23% | 26% | 25.5% |  |  |  | 28% | 26% | -3.2%
OC(c1cc(-c2ccc(Cl)cc2Cl)nc2ccccc12)C1CCCCN1 (centres undefined) | -6% | 98% (active) | 98.8% (active) | -4% | 99% (active) | 72.2% (active) | -5% | 99% (active) | 99.1% (active) | -3% | 97% (active) | 64.7% | 0% | 99% (active) | 98.8% (active) | -6% | 99% (active) | 97.3% (active)
